# The campaign covered roughly 2,200 compounds. About 530 (24%) were called active. These entries were drawn from the full list. Measured potencies and affinities stand elsewhere. Values without a mark were called inactive.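 The calls were made as follows: active = inhibition above a set limit at one or more concentrations of the dose series; inactive = inhibition under that limit at every dose.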
# Assay: nmpC-GFP reporter counter-screen in S. Typhimurium, dose response, counter-screen for PhoP regulon inhibitor project, Salmonella Typhimurium, GFP fluorescence (AID 2401);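 also: S. typhimurium with Mg-insensitive nmpC-GFP reporter grown at 10 µM Mg2+; drop in reporter fluorescence reflects general culture growth inhibition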
# Conditions: 4 h; series mostly up to 150 µM; inhibition: at the top concentration
row,Structure (SMILES),inhibition [%]
1,CC(=O)Nc1cccc(-c2csc(Nc3ccccn3)n2)c1,12.4
2,c1ccc(Nc2nc3ccccc3[nH]2)nc1,-16.9
3,Clc1ccc(Cn2ncc3c(NCc4ccco4)ncnc32)c(Cl)c1,-19.8
4,Cc1nc2cc(NC(=O)N3CCN(c4ccccn4)CC3)ccc2o1,-9.97
5,CC(C)N(Cc1nc(-c2ccccc2)no1)C(=O)CN(C)S(=O)(=O)c1ccccc1,-27.9
6,COc1ccccc1NCCC(=O)OCC(=O)NC1CCCCCC1,1.86
7,Cc1ccc(NC(=O)CO/N=C(\N)c2nonc2N)cc1,-22.7
8,O=c1cc(CSc2nc(NCc3ccccc3)c3ccccc3n2)nc2ccc(Cl)cn12,-29.7
9,N/C(=N\OC(=O)N1c2ccccc2Sc2ccccc21)c1ccccc1,3.91
10,Cc1cc(C)cc(OC(=O)CS(=O)c2ccc(C(F)(F)F)cc2[N+](=O)[O-])c1 (configuration not stated),-12.9
11,CCCOc1ccc(/C=N/O)cc1,-22.8
12,C=C(C)C1Cc2cc3ccc(=O)oc3cc2O1 (configuration not stated),-20.6
13,CCOc1cc(C2Nc3cccc4cccc(c34)N2)ccc1O,14.6
14,COC(=O)CCC(=O)Nc1ccc(OC)cc1,-5.35
15,CC(=O)N/N=C/c1ccc(OCCOc2ccc(Br)cc2)cc1,-12.3
16,COc1cccc(-n2c(SCc3cc(=O)oc4cc(O)c(O)cc34)nc3ccccc3c2=O)c1,13.4
17,O=C(Cn1cnc2scc(-c3ccccc3)c2c1=O)N1CCOCC1,-6.08
18,COc1ccccc1Nc1nc(-c2c(C)[nH]c3ccccc23)cs1,32.7
19,N#Cc1c(N)n[nH]c1-c1cc2c([nH]1)CCCC2,-26.1
20,Cc1ccc(CNC(=O)Nc2cccs2)cc1,-6.52
21,CCc1cccc2c(C#N)cn(CC(=O)NCCOC)c12,-28.3
22,Cc1nc(N2CCN(Cc3ccccc3)CC2)nc2c1C(=O)CC(C)C2 (configuration not stated),-10
23,Cc1cc(C)n(-c2ccc(C(=O)OCC(=O)Nc3ccc([N+](=O)[O-])cc3)cc2)n1,-6.55
24,O=C(OCCN1C(=O)c2ccccc2C1=O)c1ccc(S(=O)(=O)N2CCCCCC2)cc1,6.73

row,Structure (SMILES),inhibition [%]
1,COc1ccc(/C=C2\CN(Cc3ccccc3)C/C(=C\c3ccc(OC)cc3)C2=O)cc1,2.16
2,N/C(=N\OC(=O)Nc1ccc(Cl)cc1)c1ncc(C(F)(F)F)cc1Cl,-13.7
3,COc1cccc(C=NCC(C)N=Cc2cccc(OC)c2O)c1O (configuration not stated),6.34
4,Cn1c(CO)cnc1SCc1ccc([N+](=O)[O-])cc1,-31.8
5,Cc1nn(-c2ccccc2)c2sc(-c3n[nH]c(=S)o3)cc12,-18
6,COc1ccc(C(=O)NC(=S)NCc2ccc(-c3nc4ccccc4o3)cc2)cc1OC,-29.8
7,O=C1NC(c2ccc3c(c2)OCO3)Oc2ccccc21 (configuration not stated),-11.5
8,O=C(O)CCC(=O)NCC1OCCc2ccccc21 (configuration not stated),-11.9
9,C=CCNc1nnc(Cl)c2ccccc12,-3.69
10,CCCCCCCCOC(=O)C1=C(C)Nc2nnnn2C1c1cccs1 (configuration not stated),6.8
11,CCOC(=O)c1c(/N=C/c2ccc(O)cc2O)sc2c1CCC2,9.86
12,O=C(c1ccc(Cl)cc1Cl)C1(n2cncn2)Oc2ccccc2C1O (configuration not stated),20.3
13,Cc1sc(NC(=O)c2ccco2)c(CN2CCN(c3ccc(F)cc3)CC2)c1C,9.11
14,O=C(CCN1CCN(c2ccc(F)cc2)CC1)Nc1ccccc1F,-8.75
15,CCOC(=O)c1cc2sc(C)cc2n1CC(=O)NCc1ccc(F)cc1,-16.9
16,CC(C(=O)Nc1cc([N+](=O)[O-])ccc1Cl)N1CCN(c2ccccc2O)CC1 (configuration not stated),-10.1
17,CC(C)NC(=O)/C(=N\O)c1ccccc1,-6.42
18,CCOC(=O)C(/C=C(\C#N)C(=O)OCC)=C(/N)N1CCN(c2c(C)cccc2C)CC1,-4.43
19,O=S(=O)(Nc1cc(Sc2ncn[nH]2)c(O)c2ccccc12)c1ccccc1,19.9
20,O=[N+]([O-])c1ccc(NCCCNS(=O)(=O)c2ccccc2)c(Cl)c1,-16.6
21,Nc1c(-c2ccccc2)cnn1-c1cccc([N+](=O)[O-])c1,-14.3
22,CCC(Sc1ncccc1C(=O)OC(C)C)C(=O)N1CCOCC1 (configuration not stated),-11.1
23,Cc1ccc(C)n1-c1cc(S(=O)(=O)N2CCOCC2)ccc1N1CCCC1,-26.3
24,Cc1cc(Nc2ccccc2F)n2ncnc2n1,-16.8

row,Structure (SMILES),inhibition [%]
1,N#Cc1ccc(CSc2nnc(-c3ccncc3)n2CCc2ccccc2)cc1,-14.9
2,C/C(=N\NC(=O)c1ccccc1)c1ccc2c(c1)OCO2,7.65
3,O=C(NN=C1CCN(Cc2ccccc2)CC1)c1cc2ccccc2cc1O,22.1
4,CN(C(=S)Nc1ccc(Oc2ccccc2)cc1)c1ccc(O)cc1,-25.9
5,CC(C)Cn1c(-c2ccccc2)nc2ccccc2c1=O,15
6,COC(=O)c1c(C(=O)OC)c(-c2cccc(C)c2)n2c1CS(=O)(=O)C2,-17.4
7,NC(=NCCc1c[nH]c2ccccc12)NC(=O)c1ccc(F)cc1,11
8,CC1CCN(c2ccc(NC(=S)NC(=O)c3ccc(-c4cccc([N+](=O)[O-])c4)o3)cc2)CC1,-4.01
9,CCOc1ccc(-c2noc(CCCC(N)=O)n2)cc1OC,-19.5
10,O=C(CNC(=O)c1ccco1)OCC(=O)c1ccc2c(c1)CCCC2,6.89
11,C/C(=N\n1nnnc1Nc1ccccc1)c1ccc(N)cc1,-25.1
12,COc1ccc(NC(=O)CSc2nc(C)cs2)cc1OC,-40.4
13,c1ccc(CCNc2nc3ccccc3s2)cc1,2.79
14,Cc1cc(NC(=O)c2cnn3cccnc23)no1,18.4
15,COc1ccc(-c2ccc(-c3noc(-c4cccs4)n3)c(OC)n2)cc1,18.1
16,COc1ccc(NC(C)C(=O)Nc2ccc(C(C)(C)C)cc2)cc1Cl (configuration not stated),-15.3
17,CC1CCCCN1CCNS(=O)(=O)c1ccc2c(c1)oc(=O)n2C (configuration not stated),-11.4
18,Cc1ccccc1-n1nnnc1Sc1nnnn1-c1ccccc1,-1.79
19,C=CCn1c(SCc2c(C(=O)OC)sc(N)c2C(=O)OC)nnc1-c1ccc(Cl)cc1,-13.2
20,CSCCC(NC(=O)c1cccc(C)c1)C(=O)OCC(=O)NC(=O)c1cccn1C (configuration not stated),2.31
21,COc1ccc(-c2cc(C(=O)O)[nH]n2)cc1OC,-13.4
22,O=C(O)CCc1nn2c3ccccc3n(CC(=O)c3ccccc3)c2nc1=O,-11
23,COc1ccccc1/C=C1\CCCC2=C1Nc1nnnn1C2c1ccccc1OC (configuration not stated),29.8
24,CCN(CC(=O)N1CCN(Cc2ccccc2)CC1)S(=O)(=O)c1ccc(F)cc1,-13.4

# Reference: PubChem BioAssay AID2401 (Southern Research Specialized Biocontainment Screening …, 2010)
